TRHR agonist = TRH receptor (human) agonism. TRHR cells, calcium flux fluo-8, FDSS agonist mode. activation, % at 2 µM. actives 0.18% (n = 360,000); in the data active = activation above about 30%; note: 0% is about no effect
Target sequence (P34981 whole entry, looked up): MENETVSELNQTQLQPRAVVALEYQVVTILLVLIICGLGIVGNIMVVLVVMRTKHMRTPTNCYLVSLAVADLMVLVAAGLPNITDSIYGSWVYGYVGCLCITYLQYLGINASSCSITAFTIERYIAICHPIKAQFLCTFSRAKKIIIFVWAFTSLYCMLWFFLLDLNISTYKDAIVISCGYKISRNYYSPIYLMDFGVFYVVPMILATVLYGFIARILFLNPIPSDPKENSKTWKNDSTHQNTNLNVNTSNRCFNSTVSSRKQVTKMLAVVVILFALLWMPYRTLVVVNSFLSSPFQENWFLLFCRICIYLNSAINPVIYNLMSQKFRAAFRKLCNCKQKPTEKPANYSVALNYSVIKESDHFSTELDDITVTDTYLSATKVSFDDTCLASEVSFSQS
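TRHR-expressing cells, plated overnight in medium with 10% serum, were loaded with fluo-8 calcium dye at room temperature. After a 10 s baseline, library compound was pin-added and calcium release was recorded kinetically (ex 480/em 530) as agonist response.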
TRPV1 potentiator = potentiators of human vanilloid receptor 1 (TRPV1) | Q8NER1 | TRPV1-expressing cells, Fluo-8 calcium influx, capsaicin EC20 potentiation | potentiation, % at 8.33 µM | actives 0.02% (n = 320,000) | AID 540277; in the data active = potentiation above about 80%; inconclusive = between about 30% and that limit; note: 0% is about no effect
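Cells expressing TRPV1 were dye-loaded with Fluo-8 and read kinetically: 10 s baseline, 3 min after compound (agonist portion), then 2 min after EC20 capsaicin (allosteric enhancer portion). Calcium-bound dye fluorescence at 480/520 nm.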
TRHR PAM = TRH receptor (human) allosteric enhancement. P34981. TRHR cells, fluo-8 calcium fluorescence, EC20 TRH enhancement. enhancement, % at 2 µM. actives 0.66% (n = 360,000). AID 493056; in the data active = enhancement above about 30%; note: 0% is about no effect
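TRHR-expressing cells loaded with fluo-8 calcium dye were read kinetically (ex 480/em 530) during compound addition, then stimulated with an EC20 of TRH (10 nM final). Enhancement of the Gq-mediated intracellular calcium response was scored.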
TRPV1 agonist = agonists of human vanilloid receptor 1 (TRPV1); TRPV1-expressing cells, Fluo-8 calcium influx, agonist mode; actives 0.19% (n = 320,000); Q8NER1; activation, % at 8.33 µM; in the data active = activation above about 80%; inconclusive = between about 30% and that limit; note: 0% is about no effect
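Fluo-8 calcium influx in TRPV1-expressing cells, kinetic read (ex 480/em 520 nm). Compound added and read 3 min for agonist activity, followed by capsaicin at EC20 final and 2 min further read for enhancement.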
TRPML1 blocker = blocks the human TRPML1 channel; TRPML1-inducible cells, Ca2+ dye fluorescence, FDSS; stronger effect = lower value; inhibition of EC80 agonist-evoked calcium signal; activity change, negative = inhibition, % (no concentration beside the values); actives 0.02% (n = 390,000); in the data active = activity change below about -50%; inconclusive = between about -30% and that limit;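 note: stimulus is agonist 54-4 at its EC80 concentration; % is set by controls: 0 for no effect and ±100 for the full control effect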
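Calcium fluorescence in TRPML1-DL cells induced overnight with Tet: a 110 s read after compound pin addition, then a 110 s antagonist read after challenge with 54-4 at 4 uM final (EC80).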
TRPML1 ag = activates the human TRPML1 channel; TRPML1-expressing cells, Ca2+ dye fluorescence, FDSS; AID 624414; activation, % (no concentration beside the values); Q9GZU1; actives 0.12% (n = 410,000); in the data active = activation above about 50%; inconclusive = mostly about 30% to 49%; note: 0% is about no effect
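In this qHTS format, compounds were pin-transferred onto Ca8-dye-loaded TRPML1-DL cells induced with Tet overnight, and intracellular Ca2+ fluorescence was recorded kinetically for 110 s after a 10 s baseline. A subsequent 4uM final 54-4 (EC80) addition followed by a second 110 s read served as the antagonist phase.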
* marks the source's active call; other numbers are inactive results; ? = inconclusive; nt = not tested or not shown. In the library only some 0.99% were active in any assay of this set; here they are far more common.

SMILES	TRHR agonist	TRPV1 potentiator	TRHR PAM	TRPV1 agonist	TRPML1 blocker	TRPML1 ag
CCC(C)Sc1cccc(-c2nc3ccc(C)cn3c2NCc2ccccc2)c1 (stereo not given)	0	-17	10	-1	61	0
CSc1cc2c(s1)c1cnn(Cc3ccccc3F)c(=O)c1n2C	-1	nt	-8	nt	nt	nt
CCN(CC)c1ccc2cc(C(C)=O)c(=O)oc2c1	67*	-30	-2	?	0	72*
COC(=O)c1nn(-c2cccc(C(F)(F)F)c2)c(=O)cc1Sc1ccccn1	-1	-16	39*	?	29	1
O=C(Nc1nnc(-c2ccccc2)o1)c1nc2ccccc2s1	31*	-13	-8	23	29	?
C/C(CC(=O)Nc1ccc(C)c(Cl)c1)=N\NC(=O)c1cccc(O)c1	0	6	32*	-7	4	-2
CC(=O)NN1C(=O)c2ccccc2NC1c1ccccc1O (stereo not given)	0	7	33*	-3	-8	-1
CC(=O)NC(=O)c1nnn(Cc2ccccc2)c1NC(C)=O	0	1	34*	-1	-2	0
Cc1cccc(OCCC(=O)NO)c1	nt	nt	nt	nt	nt	0
COc1ccc(OC)c(-c2c3cc(O)c(=O)cc-3oc3cc(O)c(O)cc23)c1	16	-7	25	14	1	147*
Cc1cc(N(C)C)cc(C)c1/C=C/c1cc[n+](C)c2ccccc12	nt	nt	nt	nt	nt	0
CCOC(=O)[C@H]1[C@H]2COc3ccc(Br)cc3[C@@H]2N2C(=O)c3ccc(F)cc3NC(=O)[C@@]12C	0	28	-3	?	1	2
COc1ccc(C(=O)Nc2ccc(C(=O)N3CCOCC3)cc2)cc1OC	0	14	32*	-2	1	0
CN(C)c1c(Cl)cc(/C=C2\C=Cc3ccccc32)cc1Cl	nt	nt	nt	nt	nt	0
O=C(CCC(=O)Nc1cccc2ccccc12)N/N=C/c1ccco1	0	0	-4	0	-8	0
O=C(CNC(=O)c1ccccc1)N[C@@H](C(=O)Nc1cc(C(F)(F)F)ccc1Cl)c1ccccc1	0	nt	2	nt	nt	nt
CC(C)(C)c1cc(CCC(=O)Nc2ccncc2)cc(C(C)(C)C)c1O	nt	nt	nt	nt	6	0
COc1ccc(-c2nn(-c3ccccc3)cc2C(=O)Nc2ccccc2OC)cc1	-2	nt	44*	nt	44	1
CCOc1ccc(Nc2cc(C)nc(N3CCOCC3)n2)cc1	-1	-26	-2	27	-2	1
Cc1ccc(C(=O)N/C(=C\c2cccs2)C(=O)NC2CCCCC2)cc1	1	-6	40*	?	7	0
CCNc1ccc(/C=C/c2ccnc3ccccc23)cc1	nt	nt	nt	nt	nt	19
NC(=O)C1CCN(CCC(=O)Nc2ccc(Br)cc2)CC1	1	27	34*	5	-4	0
CCOc1ncccc1C(=O)OCC(=O)Nc1ccc(C)c(S(=O)(=O)N2CCOCC2)c1	-1	14	-4	0	-1	3
Cc1cc(N)c(NC2=CC(=O)CC(C)(C)C2)cc1C	-1	?	1	2	4	60*
COc1cccc(C=Nc2ccc(N3CCOCC3)cc2)c1O	-2	6	36*	2	nt	nt
SMILES	TRHR agonist	TRPV1 potentiator	TRHR PAM	TRPV1 agonist	TRPML1 blocker	TRPML1 ag
O=C1c2cccc3c(N4CCCCC4)ccc(c23)C(=O)N1c1ccccc1O	96*	0	6	?	-9	58*
Cc1nc([N+](=O)[O-])cn1CC(O)c1ccc2c(c1)OCCO2 (stereo not given)	nt	nt	nt	nt	nt	-1
Brc1ccc(/C=C2\C=Cc3ccccc32)cc1	nt	nt	nt	nt	nt	-1
NCCCN(Cc1ccc(Cl)c(Cl)c1)c1ccccn1	nt	nt	nt	nt	nt	1
COc1ccc(CCNC(=O)c2ccc3c(c2)N(Cc2cc(C)ccc2C)C(=O)c2ccccc2S3=O)cc1OC (stereo not given)	0	nt	31*	nt	-3	0
Cc1cc(NC(=O)CCN2CCC(C(N)=O)CC2)ccc1Br	-1	2	7	-2	9	0
Cc1cc2c(s1)c1cnn(Cc3cc(F)ccc3C)c(=O)c1n2C	0	nt	-4	nt	nt	nt
O=S(=O)(c1ccc2ncccc2c1)N1CCN(c2nc(-c3cccs3)nc3ccccc23)CC1	nt	nt	nt	nt	nt	0
CCOC(=O)c1c(C)c(C(=O)NCc2ccc(Cl)cc2)c(C)n1C	0	nt	35*	nt	-8	0
CCN1C(=NCc2cccc(Cl)c2)N[C@@H](c2cccc(C(F)(F)F)c2)C(C(=O)OC)=C1C	nt	nt	nt	nt	nt	2
O=C1CSC(c2ccc(Cl)cc2)N1c1cccnc1 (stereo not given)	-1	9	3	-2	-22	78*
Cn1c2cc(C=O)sc2c2cnn(Cc3ccccc3F)c(=O)c21	-1	nt	4	nt	nt	nt
O=C(O)c1sc2cccc(Cl)c2c1Cl	0	-8	-1	83*	1	0
Nc1ccc(/C=C/c2ccnc3ccccc23)c(N)c1	nt	nt	nt	nt	nt	6
COc1ccc(/C=N/NC(=O)c2ccc3c(c2)OCO3)c(C(=O)O)c1OC	0	-8	-4	80*	-2	0
Cc1n[nH]c(C)c1CCN(C)C(=O)C1CCC(=O)N(CC2CCCCC2)C1 (stereo not given)	1	1	3	-1	-1	0
Oc1ccccc1C1C=C(c2ccc3c(c2)OCO3)NC(c2cccc(F)c2)N1 (stereo not given)	0	-13	11	14	20	1
C=CCN1C(=O)/C(=C/c2ccc(O)c(OC)c2)S/C1=N/c1nccs1	72*	-9	5	?	-16	18
Cc1nn(-c2ccccn2)c2nc(-c3cccs3)cc(C(=O)NCc3ccco3)c12	-1	-4	-7	83*	10	1
O=C(N/N=C\c1c(O)ccc2ccccc12)c1cncc(Br)c1	105*	-24	38*	?	2	?
CC(C)n1ncc2c(C(=O)Nc3ccc(S(N)(=O)=O)cc3)cc(C3CC3)nc21	0	-6	1	81*	-7	4

Source: PubChem BioAssay
